# Data published in PubChem BioAssay (NCATS).
# Records with an inconclusive call do not appear. Values without a mark were called inactive. Calls of active or inactive are those of the source. Calls follow the shape of the dose curve; as a rule, active = well fitted curve in the direction sought with a large enough effect; inconclusive = small, poorly fitted or top-dose-only effect, or another doubt; inactive = no such curve, though single readings can be large; an effect the other way counts as inactive or inconclusive.
# What was measured:
# [1] = Viability qHTS for spleen associated tyrosine kinase inhibitor (SYKi) drug resistant MV4-11 cells (AID 1963824); settings: SYKi-resistant MV4-11 viability, CellTiter-Glo, 72 h; series mostly up to 45 µM; also: nearly all actives have a fitted effect of over 35% in size; also: potency is read from the fitted curve at half-maximal effect
# In short: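 SYK inhibitor-resistant MV4-11 AML cells, 500 per well, added to predispensed compounds and incubated 72 hr at 37 C, 5% CO2. Viability measured by CellTiter-Glo luminescence after 10 min at room temperature.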
# [2] = Quantitative highthroughput screen to assess conditional lethalithy of NOMO1 cells grown in RPMI1640 with untreated serum (RPMI+s) (AID 1963876); settings: NOMO1 AML cells in RPMI+serum, CellTiter-Glo viability, 48 h; series mostly up to 45.8 µM; also: nearly all actives have a fitted effect of over 35% in size; also: potency is read from the fitted curve at half-maximal effect;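 as to Viability: 100% = DMSO wells and 0% = empty wells without cells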
# In short: (§1)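 Each medium arm—HPLM with 10% dialyzed FBS, or RPMI1640 with 5 mM glucose and 10% untreated or dialyzed FBS—was screened against an 11-point, 3-fold compound titration for 48 h at 37 °C, with CellTiter-Glo luminescence as endpoint.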
# [3] = Quantitative highthroughput screen to assess conditional lethalithy of SEM cells grown in Human Plasma-Like Medium with dialyzed fetal bovine serum (HPLM+ds) (AID 1963882); settings: SEM B-ALL cells in HPLM+ds, CellTiter-Glo viability, 48 h; series mostly up to 45.8 µM; also: nearly all actives have a fitted effect of over 35% in size; also: potency is read from the fitted curve at half-maximal effect
# In short: as §1
# [4] = Quantitative highthroughput screen to assess conditional lethalithy of SEM cells grown in RPMI1640 with dialyzed fetal bovine serum (RPMI+ds) (AID 1963884); settings: SEM B-ALL cells, RPMI+dialyzed FBS, CellTiter-Glo viability, 48 h; series mostly up to 45.8 µM; also: nearly all actives have a fitted effect of over 35% in size; also: potency is read from the fitted curve at half-maximal effect;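 as to Viability: 100% = DMSO control wells and 0% = empty wells without cells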
# In short: as §1
# [5] = Cellular viability qHTS for adrenocortical cancer (ACC) cell line SW-13 (AID 1963989); settings: SW-13 ACC cells viability, CellTiter-Glo, 48 h; activity (max response): active compounds read low; also: nearly all actives have a fitted effect of over 65% in size; also: potency is read from the fitted curve at half-maximal effect;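 as to activity (max response): cells grown in serum-free medium with ITS supplement; % is scaled to controls: 0 for no effect and ±100 for the full control effect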
# In short: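 Luminescent ATP read-out (CellTiter-Glo, 20 min at room temperature) measured metabolically competent SW-13 cells after 48 h compound treatment. Final concentrations spanned up to 46 uM; bortezomib served as positive control.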
# [6] = Quantitative highthroughput screen to assess conditional lethalithy of NOMO1 cells grown in RPMI1640 with dialyzed fetal bovine serum (RPMI+ds) (AID 1963877); settings: NOMO1 in RPMI+dialyzed FBS viability, ATP luminescence, 48 h; series mostly up to 45.8 µM;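 also: 100% = DMSO control wells and 0% = empty wells; nearly all actives have a fitted effect of over 30% in size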
# In short: as §1
# [7] = Quantitative highthroughput screen to assess conditional lethalithy of NOMO1 cells grown in Human Plasma-Like Medium with dialyzed fetal bovine serum (HPLM+ds) (AID 1963878); settings: NOMO1 AML cells in HPLM+ds, CellTiter-Glo viability, 48 h; series mostly up to 45.8 µM; also: nearly all actives have a fitted effect of over 35% in size; also: potency is read from the fitted curve at half-maximal effect;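 as to Viability: 100% = DMSO wells and 0% = empty wells on each plate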
# In short: as §1
# [8] = Quantitative highthroughput screen to assess conditional lethalithy of P12 Ichikawa cells grown in Human Plasma-Like Medium with dialyzed fetal bovine serum (HPLM+ds) (AID 1963879); settings: ATP luminescence, 48 h; Potency: viability; series mostly up to 45.8 µM; also: nearly all actives have a fitted effect of over 35% in size; also: potency is read from the fitted curve at half-maximal effect
# In short: as §1
# [9] = Quantitative highthroughput screen to assess conditional lethalithy of P12 Ichikawa cells grown in RPMI1640 with dialyzed fetal bovine serum (RPMI+ds) (AID 1963880); settings: ATP luminescence, 48 h; Potency: P12-Ichikawa viability; series mostly up to 45.8 µM; also: nearly all actives have a fitted effect of over 35% in size; also: potency is read from the fitted curve at half-maximal effect;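 as to Viability: 100% = DMSO wells and 0% = empty wells on each plate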
# In short: as §1
# [10] = Quantitative highthroughput screen to assess conditional lethalithy of P12 Ichikawa cells grown in RPMI1640 with untreated serum (RPMI+s) (AID 1963881); settings: ATP luminescence, 48 h; Potency: viability; series mostly up to 45.8 µM; also: nearly all actives have a fitted effect of over 35% in size; also: potency is read from the fitted curve at half-maximal effect;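 as to Viability: 100% = DMSO wells and 0% = empty wells without cells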
# In short: as §1
# [11] = Quantitative highthroughput screen to assess conditional lethalithy of SEM cells grown in RPMI1640 with unreated serum (RPMI+s) (AID 1963883); settings: SEM B-ALL cells, CellTiter-Glo viability, 48 h; series mostly up to 45.8 µM; also: nearly all actives have a fitted effect of over 35% in size; also: potency is read from the fitted curve at half-maximal effect;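 as to Viability: 100% = DMSO wells and 0% = empty wells without cells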
# In short: as §1
# [12] = Cellular viability qHTS for adrenocortical cancer (ACC) cell line NCI-H295R (AID 1963990); settings: CellTiter-Glo ATP luminescence, 48 h; series mostly up to 46.1 µM;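 also: 0% = DMSO only wells and -100% = full killing with cytotoxic reference compound; nearly all actives have a fitted effect of over 60% in size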
# In short: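 IC50 and maximal efficacy derive from four-parameter logistic modelling of titration curves, with reads scaled between DMSO-only wells (0%) and doxorubicin hydrochloride (100% inhibition). Compounds spanned up to 46 uM over 48 h.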
SMILES,Potency [1],Potency [2],Potency [3],Potency [4],activity (max response) [5],Potency [6],Potency [7],Potency [8],Potency [9],Potency [10],Potency [11],Potency [12],Potency [5]
Cc1cc(Nc2nc(N[C@@H](C)c3ncc(F)cn3)ncc2Cl)n[nH]1,1.05 µM (active),7.43 µM (active),5.26 µM (active),2.64 µM (active),-20.7%,–,–,–,–,–,–,–,–
O=C(O)c1cc(O)c2c(c1)C(=O)c1cccc(O)c1C2=O,23.5 µM (active),–,inactive,inactive,1.15%,inactive,inactive,inactive,inactive,inactive,inactive,inactive,–
Cc1ccccc1C(C(=O)NC1CCCCC1)N(C(=O)CNc1ccc(C#N)cc1)c1cccc(F)c1 (configuration not stated),inactive,inactive,inactive,inactive,-0.757%,–,–,inactive,–,–,inactive,inactive,–
O=C(C1CC1)N1CC[C@@H](Cn2c(-c3ccc(-c4ccc5occc5c4)cc3)nc3cnccc32)C1,14.8 µM (active),inactive,inactive,–,–,–,–,inactive,inactive,–,inactive,–,–
CNC(=O)CN1CCC(Oc2cc3c(Nc4cccc(Cl)c4F)ncnc3cc2OC)CC1,11.6 µM (active),0.372 µM (active),inactive,–,–,–,–,2.64 µM (active),3.32 µM (active),2.09 µM (active),–,inactive,562 nM (active)
CN1N=C(N)c2cn([C@@H]3O[C@H](COP(=O)(O)O)[C@@H](O)[C@@H]3O)c3ncnc1c23,0.0742 µM (active),–,0.0296 µM (active),0.0074 µM (active),–,–,5.26 µM (active),–,–,–,0.0296 µM (active),–,–
O=C(NCc1ccncc1)C12C[C@H]3C[C@@H](C1)CC(c1ccc(Cl)cc1)(C3)C2,11.8 µM (active),–,14.8 µM (active),13.2 µM (active),–,–,18.7 µM (active),11.8 µM (active),20.9 µM (active),20.9 µM (active),7.43 µM (active),inactive,–
